Inconclusive results are not listed. A call without a number means that no potency is given here. Active and inactive are the calls of the source. The call rests on the fitted dose curve; in most records, active means well fitted activation curve with a large enough effect; inconclusive means small, poorly fitted or top-dose-only effect; inactive means no such curve, though single readings can be large or run the other way.

The record followed here is PubChem BioAssay AID624305 (National Center for Advancing Translational Sciences (NCATS), 2012).
Potency means the concentration at half of the fitted maximal effect.

The experiment is described as follows: qHTS assay for re-activators of p53 using a Luc reporter: Hit Validation. Further: nearly all actives have a fitted effect of over 75% in size. As to conditions: p53-responsive luciferase reporter cells, luminescence, H1299 line expressing heat-sensitive Ala138Val p53; series mostly up to 46.1 µM. Summed up:
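Hit confirmation with a 1:5 dilution series, at 37 deg C for 24 hrs, in H1299 cells co-expressing temperature-sensitive p53-A138V and p53-responsive luciferase. Nocodazole served as control; luminescence read after 10 min with detection reagent.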
Consider `CC(C)CNC(=S)Nc1ccc(Oc2ccccc2)cc1`, for which the Potency result was “inactive”.
Turning to `O=C(NCC1CCCO1)c1ccc(NC(=O)c2cccc([N+](=O)[O-])c2)cc1` (centres undefined), the Potency result is “inactive”.
Turning to `CCOC(=O)c1cc(-c2ccccc2)sc1NC(=O)CC`, the Potency entry was “inactive”.
Take `Fc1ccccc1OCCSc1nnnn1-c1ccccc1`: the Potency is 0.82 µM (active).
`Cc1ccc(-c2cc3nc(C)cc(NCc4ccco4)n3n2)cc1`: the Potency is 7.31 µM (active).
The same measure, in the same setting: under `Cc1cc(F)ccc1NC(=O)Nc1ccc2c(c1)OCO2` stands “inactive”.
As to `Cc1ccc(C(=O)Nc2ccn(C)n2)cc1`, the Potency is 8.2 µM (active).
Take `C/C(=N\NC(=S)NC(C)C)c1ccc(Cl)s1`: the Potency result is “inactive”.
The same measure, in the same setting: as for `CN(/N=C/c1ccc2c(c1)OCO2)c1ccccc1`, the figure is 14.6 µM (active); as for `COc1cc(C2=NOC(C(=O)NCc3ccc(F)cc3)C2)cc(OC)c1OC` (centres undefined), “inactive”.
For the molecule `Cc1cccc(C)c1NC(=O)CC(NCc1ccco1)C(=O)O` (centres undefined), the activation is -13.7% [at 9.22 µM] (inactive).
As for `c1ccc2cc3c(NCCN4CCOCC4)ccnc3cc2c1`, the Potency result was “inactive”.
Take `O=C(NC1CCCCC1)c1ccc(-c2ccccc2F)o1`: the Potency was 3.66 µM (active).
As to `O=C(C1CCCN1S(=O)(=O)c1ccc(Cl)cc1)N1CCOCC1` (centres undefined), the Potency result was “inactive”.
Turning to `CC1CCN(C2=C(NS(=O)(=O)c3ccc(Br)cc3)C(=O)c3ccccc3C2=O)CC1`, the Potency result was “inactive”.
As to `CC(=O)Nc1ccc(Nc2cc(C)nc3c(-c4ccccc4)cnn23)cc1`, the Potency is 0.116 µM (active).
The same measure, in the same setting: under `Cc1ccc(/C=C(\C#N)C(=O)NCC2CCCO2)o1` (centres undefined) stands “inactive”; under `CCOC(=O)c1sc(NC(=S)NC(=O)c2ccco2)nc1C`, “inactive”.
Regarding `Fc1cccc(NCc2cn3ccccc3n2)c1`, the Potency was 3.26 µM (active).
